Source: PubChem BioAssay (NCI)
About 83,000 compounds went through this panel and 20% of them were active in at least one assay; those are over-represented in the sample as a whole.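 Compound tested at a single concentration for 48 hours in 96-well plates; a percent growth value below 10 was scored as active.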 Calls of active or inactive are those of the source.

These compounds were tested on SK-OV-3 ovarian (assay: NCI-60 one-dose screen, 48 h (100 = growth as untreated, 0 = no growth, -100 = all killed)). Details: 10 µM.
With `COc1cc2cc(C(=O)N3C[C@@H](CCl)c4c3cc(OC(=O)N3CCN(C)[C@@H]5CSSC[C@H]53)c3ccccc43)[nH]c2c(OC)c1OC` the growth was -26.3% (active).
For `CC1=C(CCC=O)C2=C(C)C3(CC3)[C@@](C)(O)C(=O)C2=C1`, the growth was -62% (active).
In the case of `COC(=O)C[C@](O)(CCC(C)C)C(=O)O[C@@H]1C(OC)=C[C@]23CCCN2CCc2cc4c(cc2[C@H]13)OCO4`, the growth is reported as -25.6% (active).
With `O=C(/C=C/c1ccc(Cl)cc1)c1nc2ccccc2n1Cc1ccc(F)cc1` the growth was 78.1% (inactive).
With `CC[C@]12C=CCN3CC[C@@]4(c5ccc(OC)cc5N(C)[C@H]4[C@@](O)(C(=O)OC)[C@@H]1OC(=O)CCC[P+](C1CCCCC1)(C1CCCCC1)C1CCCCC1)[C@@H]32` the growth was -7.72% (active).
With `CC1=C2C(=C[C@@](C)(COP(=O)(Oc3ccccc3)Oc3ccccc3)[C@@H]2O)C(=O)[C@@](C)(O)C12CC2` the growth was -79.5% (active).
For `CC(=O)Oc1ccccc1C(=O)NC([Se])=NC1CCCCC1`, the growth was -41.7% (active).
With `CCOP(=O)(CC(F)(F)C(F)(F)F)OCC` the growth was 111% (inactive).
For `CC(C)C[C@H](NC(=O)CNC(=O)C[C@H]1O[C@@H]2OC3(C)CC[C@H]4[C@H](C)CC[C@@H]([C@H]1C)[C@@]24OO3)B(O)O`, the growth was 41.6% (inactive).
For `C[C@H]1[C@@H](Oc2ccc(-c3cn(-c4ccnc5cc(Cl)ccc45)nn3)cc2)O[C@@H]2OC3(C)CC[C@H]4[C@H](C)CC[C@@H]1[C@@]24OO3`, the growth was 52.3% (inactive).
`C[C@H]1[C@H](OC(=O)CCC(=O)N(CCCc2cn(-c3ccc([N+](=O)[O-])cc3)nn2)CCNc2ccnc3cc(Cl)ccc23)O[C@@H]2OC3(C)CC[C@H]4[C@H](C)CC[C@@H]1[C@@]24OO3` was tested, and the growth was 98.2% (inactive).
For `COc1cc2cc(C(=O)N3C[C@@H](CCl)c4c3cc(OC(=O)N3CCN(C)[C@@H]5CSSC[C@@H]53)c3ccccc43)[nH]c2c(OC)c1OC`, the growth was -6.59% (active).
For `COc1cc2cc(C(=O)N3C[C@@H](CCl)c4c3cc(OC(=O)N3CCN(C(=O)CCC(=O)N5CCN(C)CC5)[C@@H]5CSSC[C@@H]53)c3ccccc43)[nH]c2c(OC)c1OC`, the growth was 3.05% (active).
For `COC(=O)c1ccc(-n2cc(CCCN(CCNc3ccnc4cc(Cl)ccc34)C(=O)CCC(=O)O[C@@H]3O[C@@H]4OC5(C)CC[C@H]6[C@H](C)CC[C@@H]([C@H]3C)[C@@]46OO5)nn2)cc1`, the growth was 85.6% (inactive).
In the case of `O=C([Se]C1C=CCCC1)c1ccc(C(=O)[Se]C2C=CCCC2)s1` (stereo not given), the growth is reported as -97.5% (active).
`O=C(/C=C/c1cccc(Br)c1)c1nc2ccccc2n1Cc1ccc(F)cc1` was tested, and the growth was 81.2% (inactive).
In the case of `CC[C@]12C=CCN3CC[C@@]4(c5ccc(OC)cc5N(C)[C@H]4[C@@](O)(C(=O)OC)[C@@H]1OC(=O)CCC[P+](c1ccc(C)cc1)(c1ccc(C)cc1)c1ccc(C)cc1)[C@@H]32`, the growth is reported as -81% (active).
`O=C(NC([Se])=NC1CCCCC1)c1ccccc1` was tested, and the growth was 5.33% (active).
For `O=C(/C=C/c1ccc(F)cc1)c1nc2ccccc2n1Cc1ccc(F)cc1`, the growth was 70.4% (inactive).
In the case of `O=C(/C=C/c1ccccc1)c1nc2ccccc2n1Cc1ccc(Br)cc1`, the growth is reported as 28.7% (inactive).
In the case of `C=CC[Se]C(=O)c1cncc(C(=O)[Se]CC=C)c1`, the growth is reported as -92.2% (active).
`COc1ccc(OC)c(/C=C/C(=O)c2nc3ccccc3n2Cc2ccc(F)cc2)c1` was tested, and the growth was 50.2% (inactive).
`O=C(/C=C/c1ccc(F)cc1)c1nc2ccccc2n1Cc1ccc(Br)cc1` was tested, and the growth was 30.2% (inactive).
With `CC[C@]12C=CCN3CC[C@@]4(c5ccc(OC)cc5N(C)[C@H]4[C@@](O)(C(=O)OC)[C@@H]1OC(=O)CCCC[P+](c1ccc(C)cc1)(c1ccc(C)cc1)c1ccc(C)cc1)[C@@H]32` the growth was -82.3% (active).
For `CC(C)N=C([Se])NC(=O)c1cccs1`, the growth was -17.3% (active).
`CC1=C(CCC=NNC(N)=O)C2=C(C)C3(CC3)[C@@](C)(O)C(=O)C2=C1` was tested, and the growth was -72.1% (active).
With `Cc1ccc2[nH]c(=S)n(-c3ccc(F)cc3)c(=O)c2c1` the growth was 122% (inactive).
`C#CC[Se]C(=O)c1ccc2n[se]nc2c1` was tested, and the growth was 95.4% (inactive).
For `CC1=C(COCCOC(=O)c2ccc(S(=O)(=O)F)cc2)C2=C(C)C3(CC3)[C@@](C)(O)C(=O)C2=C1`, the growth was -5.65% (active).
In the case of `CC12CCC3(CCC(=O)NCCCNc4ccnc5cc(Cl)ccc45)[C@@](C)(OO[C@]3(C)O1)O2`, the growth is reported as 13.1% (inactive).
